aSyn UTR act = Activators working through SNCA 5'UTR binding (MLPCN); alpha-synuclein 5'UTR reporter, activators screen; activity score, % (tested at 7.5 µM), hits read low; 7.1% of 300,000 active; AID 1814; in the data active = activity score below about -60%
Each line names hits and unclear results; the compound was inactive in the other large screens. A selection follows.

Cc1cc(C(=O)OCC(=O)Nc2c(F)cccc2F)c(C)n1-c1ccccc1	aSyn UTR act -103
CCOc1ccc(NC(=O)c2ccc3snnc3c2)cc1	aSyn UTR act -120
O=C(OCCN1CCOCC1)c1ccc2c(c1)OCCO2	aSyn UTR act -93.5
O=S(=O)(Cc1noc(-c2ccccc2Cl)n1)c1ccccn1	aSyn UTR act -70
O=C(c1cc(-c2ccc(Br)cc2)on1)N1CCCC1	aSyn UTR act -109.4
c1ccc(C2Oc3ccccc3C3CC(c4cccs4)=NN32)cc1 (stereo not drawn)	aSyn UTR act -164
Cc1ccc2[nH]c(C(=O)N/N=C/c3ccc([N+](=O)[O-])cc3)c(C)c2c1	aSyn UTR act -63
Cc1[nH]cnc1C(=O)N/N=C/c1c(Cl)cccc1Cl	aSyn UTR act -73
CCn1c(COc2ccccc2C)nc2ccccc21	aSyn UTR act -130.8
CCOC(=O)c1sc(Nc2nc(C)cc(C)n2)nc1C	none
O=C(c1cc(-c2ccc(O)cc2)on1)N1CCCCCC1	aSyn UTR act -94
Cc1cc(C)c2nc(NNC(=O)c3ccc(S(=O)(=O)N4CCc5ccccc5C4)cc3)sc2c1	none
N/C(=N\c1nc2ccccc2o1)NC(=O)c1ccc(F)cc1	aSyn UTR act -132
Oc1ccccc1/C=C/c1noc(-c2ccccc2O)n1	aSyn UTR act -218
Cc1sc2c(c1C)C(=O)NC(c1ccccc1F)N2 (stereo not drawn)	aSyn UTR act -114.7
c1ccc(-c2ccc(-c3csnn3)cc2)cc1	aSyn UTR act -131
O=C(Nc1ccc(Cl)cc1)c1ccc2ncsc2c1	aSyn UTR act -227.5
Cc1ccsc1/C=N/N=C/c1sccc1C	aSyn UTR act -181
CCOC(=O)c1cnc2c(-c3ccccc3)cnn2c1C	aSyn UTR act -112.4
COc1ccc(NC(=S)NCCCCCC(=O)C[N+](=O)[O-])cc1	aSyn UTR act -82
O=C(Nc1ccccc1)c1ccc(NCC2CCCO2)c([N+](=O)[O-])c1 (stereo not drawn)	aSyn UTR act -125.2
Nc1nc(Nc2ccccc2)nc(N2CCCC2)c1[N+](=O)[O-]	aSyn UTR act -81
Cc1c(Br)c(C(=O)N2CCc3ccccc32)nn1C	aSyn UTR act -126.8
CCOc1ccc(C(=O)NC2=NCCS2)cc1	aSyn UTR act -85
CCn1c(O)c(C=NC2CCCC(C)C2C)sc1=S (stereo not drawn)	aSyn UTR act -133
Cc1cc(C)c2nc(N3CCN(C(=O)c4ccco4)CC3)sc2c1	aSyn UTR act -115.3
CC1CCN(C(=O)CSc2nc3ccccc3s2)CC1	aSyn UTR act -154
O=C(C1CC1)N1CCN(c2nc3ccccc3s2)CC1	aSyn UTR act -84
Cc1ccc(C)c(/C=N/Nc2ccccn2)c1	aSyn UTR act -139
COc1cccc(C(=O)Nc2ccc(NC(=O)c3ccco3)nc2)c1	aSyn UTR act -161.8
Cc1ccc(OCc2cc(C(=O)N3CC4C[C@@H]5CC3C[C@H](C4)C5)no2)cc1C	aSyn UTR act -111
CCS(=O)(=O)c1ccc(O)c(NC(=O)/C=C/c2ccccc2)c1	aSyn UTR act -110.0
COc1ccc(-c2nnc(-c3ccccc3)o2)cc1OC	aSyn UTR act -167.8
COC(=O)c1sccc1N/N=C/c1ccc(OC)c(OC)c1OC	aSyn UTR act -140
COc1cccc(N(C(=O)c2nc3nccc(C)n3n2)c2nc3ccccc3s2)c1	aSyn UTR act -185
Cc1ccsc1/C=N/NC(=O)c1sccc1C	aSyn UTR act -167
CCn1ccc(C(=O)Nc2ccc(Cl)cn2)n1	aSyn UTR act -137
CCOC(=O)/C(=C\c1ccccc1)NC(=O)c1ccccc1	aSyn UTR act -105
Cc1cc(Cl)ccc1NC(=S)Nc1ccccn1	aSyn UTR act -91
Brc1cccc2sc(N3CCCC3)nc12	aSyn UTR act -75
Cc1ccc(/C(N)=N/OC(=O)CCc2ccccc2)cc1	aSyn UTR act -129
Nn1c(COc2ccccc2)nc2ccccc2c1=O	aSyn UTR act -70.0
O=C(Cn1nc(-c2ccccc2)c2ccccc2c1=O)Nc1ccccn1	aSyn UTR act -66
CCc1ccc(NC(=O)Nc2ccsc2C(=O)OC)cc1	aSyn UTR act -65.4
CC(C)Sc1nnc(-c2c[nH]c3ccccc23)n1C	aSyn UTR act -111
CCCN1CCC(=O)N([C@H](CSc2ccccc2)c2ccccc2)CC1	aSyn UTR act -72.1
COc1ccc(N(CC(=O)Nc2cc(Cl)ccc2C)S(=O)(=O)c2c(C)noc2C)cc1	none
O=C(/C=C/Nc1cccc(C(F)(F)F)c1)c1ccco1	aSyn UTR act -174
N#C/C(=C/c1ccc(N2CCCCCC2)o1)c1ccc(F)cc1	aSyn UTR act -111
O=C(Cn1nnc(-c2ccccc2Cl)n1)N1CCCCC1	aSyn UTR act -98.1
CCOC(=O)c1c2c(n(C)c1C)C(=O)C(=O)c1ccc(Br)cc1-2	none
COc1ccc(/C=C2\SC(=O)N(CCC(=O)Nc3ccccc3)C2=O)cc1OC	none
O=C(NC1CCN(Cc2ccccc2)CC1)c1ccc(Cn2c(=S)[nH]c3ccc(N4CCOCC4)cc3c2=O)cc1	aSyn UTR act -92
CC(C)OCCCNC(=O)C(=O)N/N=C/c1ccc(OCc2ccccc2)cc1	aSyn UTR act -67
CCc1nnc(NC(=O)Nc2ccccc2OC)s1	aSyn UTR act -69.8
Cc1ccc(N2CN=C(c3ccccc3)NC2=S)cc1	aSyn UTR act -113
Cc1ccc(-c2csc3nc(-c4ccncc4)[nH]c(=O)c23)cc1	aSyn UTR act -86
CCc1nc2oc3ccccc3c(=O)c2c(=O)n1-c1ccccc1	aSyn UTR act -315
Clc1ccc(CO/N=C2\CCCc3nonc32)cc1	aSyn UTR act -69.9
O=C(CS(=O)(=O)c1c[nH]c2ccccc12)Nc1ccc2c(c1)OCCO2	aSyn UTR act -85
O=C(COc1ccc(Br)cc1Cl)NC1CCCCC1	aSyn UTR act -162
O=C(Cc1n[nH]c(=O)c2ccccc12)OCC(=O)c1ccc2c(c1)OCCO2	none
Cc1cccc2c1-c1sc(C(=O)Nc3cccc([N+](=O)[O-])c3C)cc1CO2	aSyn UTR act -73
CC1CCN(Cc2c(C(=O)N/N=C/c3ccc(C(C)(C)C)cc3)nnn2-c2nonc2N)CC1	none
C/C(=N\Nc1ccc(Cl)cc1)c1ccccn1	aSyn UTR act -138
CCc1nnc(NC(=O)CSc2nc(-c3ccc(OC)cc3)ns2)s1	aSyn UTR act -84
O=C(/C=C/c1ccccc1Cl)Nc1ccc(Cl)cn1	aSyn UTR act -118.3
Cc1ccc(-c2cc(=O)c3ccccc3[nH]2)cc1	aSyn UTR act -77.0
O=C(CSC1=NCCS1)Nc1nc2c(s1)CCCC2	aSyn UTR act -104
c1ccc(-c2noc(CC3CCCCC3)n2)cc1	aSyn UTR act -169
Cc1ccccc1OCC(=O)O/N=C(\N)Cc1cccs1	aSyn UTR act -62.7
CCCc1noc(-c2ccc(-c3ccccc3)cc2)n1	aSyn UTR act -112
CC(c1ccccn1)N(C)C(=O)c1ccc2nc(Cc3ccccc3F)oc2c1 (stereo not drawn)	aSyn UTR act -102
COc1ccc(NC(=O)CSCc2ccccc2C)cc1	aSyn UTR act -90
COc1ccc(N/N=C(/N=Nc2nc(C)cc(=O)[nH]2)c2ccccc2)cc1	none
COc1ccccc1-c1ccc(NC2CCCC2)nn1	aSyn UTR act -120.4
Cc1ccc(NC(=O)c2ccc(OCC3CCCO3)cc2)cc1 (stereo not drawn)	aSyn UTR act -123
COc1ccccc1NC(CC(=O)c1ccccc1)C(=O)OCC(=O)c1ccc(C)cc1 (stereo not drawn)	aSyn UTR act -190
CNC(=O)c1ccsc1NC(=O)c1ccc2c(c1)CCCC2	aSyn UTR act -214

Screens (PubChem)
